Experimental findings from PubChem BioAssay are described below.

Assay [1] can be described thus: anti-His antibody binders, primary screen, artefact control for SMM control protein annotation, biochemical, small-molecule microarray, 635 nm fluorescence (AID 1128).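 Also: score merges feature fluorescence with signal-to-noise for each printed compound spot.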 To be noted: anti-His Alexa647 antibody binding, higher = more signal.
The subject of assay [2] is Human papillomavirus type 1a E7 protein (residues 1-88). The assay can be described thus: HPV1a E7 small-molecule binders, primary screen, biochemical, small-molecule microarray, residues 1-88, 635 nm (AID 1129). To be noted: small-molecule microarray binding, fluorescence 635 nm; higher = more signal.
Assay [3] deals with Focal adhesion kinase 1 (Homo sapiens) (UniProt Q05397). The assay can be described thus: small-molecule microarray binders of FAK, primary screen, biochemical, 635/667 nm fluorescence, BSA, DTT (AID 1130).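 Also: composite of spot emission at 667 nm and signal to noise over triplicate slides.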 As to conditions: PTK2 binding, 635 nm fluorescence, higher = more signal.
Sequence of Focal adhesion kinase 1 (Homo sapiens) (Q05397 whole entry, looked up): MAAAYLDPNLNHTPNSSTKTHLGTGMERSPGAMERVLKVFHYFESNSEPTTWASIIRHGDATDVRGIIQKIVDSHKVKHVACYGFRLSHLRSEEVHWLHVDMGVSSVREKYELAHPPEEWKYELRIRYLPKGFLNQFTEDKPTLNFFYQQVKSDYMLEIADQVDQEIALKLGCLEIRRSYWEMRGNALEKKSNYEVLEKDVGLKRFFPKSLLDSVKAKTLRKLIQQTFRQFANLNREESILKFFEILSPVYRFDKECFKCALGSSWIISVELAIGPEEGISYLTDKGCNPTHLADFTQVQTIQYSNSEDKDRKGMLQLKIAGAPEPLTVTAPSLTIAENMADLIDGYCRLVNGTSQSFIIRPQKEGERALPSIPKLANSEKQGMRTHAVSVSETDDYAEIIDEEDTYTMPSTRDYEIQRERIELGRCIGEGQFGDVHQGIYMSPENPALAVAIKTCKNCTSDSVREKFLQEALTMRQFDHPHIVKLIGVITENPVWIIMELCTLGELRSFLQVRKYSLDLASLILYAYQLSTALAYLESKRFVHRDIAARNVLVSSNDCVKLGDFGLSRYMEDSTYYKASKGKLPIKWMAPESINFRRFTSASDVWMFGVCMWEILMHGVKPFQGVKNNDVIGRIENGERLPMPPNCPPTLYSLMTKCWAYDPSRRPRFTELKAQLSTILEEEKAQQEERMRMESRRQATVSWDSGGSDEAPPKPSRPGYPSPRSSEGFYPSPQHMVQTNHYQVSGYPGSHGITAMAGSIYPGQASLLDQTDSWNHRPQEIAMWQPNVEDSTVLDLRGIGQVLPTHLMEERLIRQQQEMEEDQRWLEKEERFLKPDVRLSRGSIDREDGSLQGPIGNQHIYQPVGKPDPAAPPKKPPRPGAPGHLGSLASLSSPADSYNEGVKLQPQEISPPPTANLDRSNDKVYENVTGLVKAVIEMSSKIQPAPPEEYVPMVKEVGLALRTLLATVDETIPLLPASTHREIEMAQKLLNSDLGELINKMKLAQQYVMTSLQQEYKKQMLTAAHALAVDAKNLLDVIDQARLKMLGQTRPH
Assay [4] concerns Fibrinogen (Alexa647-labelled). The assay can be described thus: fibrinogen binders on compound microarrays, profiling panel, artefact control for SMM control-protein annotation, biochemical, small-molecule microarray, 635/667 nm fluorescence (AID 1131).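 Also: z-score merges 667 nm fluorescence with per-spot signal-to-noise over triplicate slides.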 To be noted: fibrinogen-A647 binding fluorescence, higher = more signal.
Assay [5] has as its target Follistatin (Homo sapiens) (UniProt P19883). The assay can be described thus: follistatin binders on small-molecule microarrays, primary screen, biochemical, small-molecule microarray, 635/667 nm fluorescence (AID 1132). As to conditions: FST binding, 635 nm fluorescence, higher = more signal.
The target of assay [6] is Fibroblast growth factor 2 (Homo sapiens) (UniProt P09038). The assay can be described thus: FGF2 binders on small-molecule microarrays, primary screen, biochemical, small-molecule microarray, 635/667 nm fluorescence (AID 1133). To be noted: small-molecule microarray binding, FGF2, fluorescence 635/667; higher = more signal.
Sequence of Fibroblast growth factor 2 (Homo sapiens) (P09038 whole entry, looked up): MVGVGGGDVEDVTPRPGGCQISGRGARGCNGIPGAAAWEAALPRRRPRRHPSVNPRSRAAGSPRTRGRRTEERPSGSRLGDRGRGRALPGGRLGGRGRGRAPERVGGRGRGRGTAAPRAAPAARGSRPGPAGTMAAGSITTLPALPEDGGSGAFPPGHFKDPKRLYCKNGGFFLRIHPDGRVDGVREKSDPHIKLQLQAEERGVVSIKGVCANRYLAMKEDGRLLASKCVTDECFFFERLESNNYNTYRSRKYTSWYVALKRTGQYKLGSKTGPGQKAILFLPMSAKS
A short description of assay [7]: mitochondrial membrane potential change in A549 cells, profiling panel, cell-based, JC-1 fluorescence, basal, 24 h, 100 nL (AID 1138).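 Also: A549 lung adenocarcinoma cells under basal conditions with no added stimulus; test concentration not given here.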 As to conditions: higher = more signal.
The next assay deals with Lefty1. The assay can be described thus: Lefty1 binders on small-molecule microarrays, primary screen, biochemical, small-molecule microarray, 635/667 nm fluorescence (AID 1139). As to conditions: small-molecule microarray binding, fluorescence 635/667; higher = more signal.
For assay [8], the system named is wheat germ agglutinin (Triticum aestivum), Alexa647-labelled. The assay can be described thus: wheat germ agglutinin binders on compound microarrays, profiling panel, artefact control for SMM control-protein annotation, biochemical, small-molecule microarray, 635/667 nm fluorescence (AID 1140).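 Also: score merges 667 nm feature emission with signal to noise over triplicate slides.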 As to conditions: WGA-A647 binding, 635 nm fluorescence, higher = more signal.

The target in assay [9] is Luciferin 4-monooxygenase (Photinus pyralis) (UniProt P08659). Briefly: firefly luciferase enzyme inhibitors, primary screen, biochemical, luminescence, purified enzyme, 2006 set (AID 1141).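 Also: cell-free assay with purified firefly luciferase at 100 ng per well in PBS; test concentration not given here.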 As to conditions: SteadyGlo luminescence, 30 min, higher = more signal, called active from +8 up or from −8 down.
Sequence of Luciferin 4-monooxygenase (Photinus pyralis) (P08659 whole entry, looked up): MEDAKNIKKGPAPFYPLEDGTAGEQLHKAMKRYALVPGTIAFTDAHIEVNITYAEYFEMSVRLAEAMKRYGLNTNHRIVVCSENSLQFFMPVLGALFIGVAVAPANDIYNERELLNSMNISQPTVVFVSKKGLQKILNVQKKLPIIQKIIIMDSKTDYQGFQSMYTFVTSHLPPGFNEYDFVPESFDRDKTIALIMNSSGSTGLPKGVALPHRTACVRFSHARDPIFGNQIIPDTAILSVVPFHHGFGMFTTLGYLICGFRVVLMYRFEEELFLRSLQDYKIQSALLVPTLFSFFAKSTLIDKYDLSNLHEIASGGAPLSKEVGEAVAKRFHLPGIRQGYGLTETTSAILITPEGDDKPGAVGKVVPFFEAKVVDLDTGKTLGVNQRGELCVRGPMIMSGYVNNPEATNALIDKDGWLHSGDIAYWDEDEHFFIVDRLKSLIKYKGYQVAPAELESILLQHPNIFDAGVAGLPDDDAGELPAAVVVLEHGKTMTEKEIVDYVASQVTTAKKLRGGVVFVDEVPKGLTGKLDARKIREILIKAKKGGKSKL
The test system of assay [10] is Wnt5a (protein binding on small-molecule microarray). The assay can be described thus: Wnt5a binders on small-molecule microarray, primary screen, biophysical, 635/667 nm fluorescence (AID 1142).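 Also: fluorescence read at 667 nm with signal to noise per printed feature.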 To be noted: 635 nm fluorescence, higher = more signal.
A short description of assay [11]: cell viability in Huh7 cells, primary screen, cytotoxicity control for HCV replication inhibitor project, CellTiter-Glo luminescence, basal, 48 h (AID 1143).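 Also: Huh7 hepatoma cells carrying a hepatitis C replication reporter with no stimulus; test concentration not given here.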 As to conditions: Huh7 HCV replicon, higher = more signal, called active from +8 up or from −8 down. A general note: In ATP-based viability assays light output follows the ATP content of the culture.
A short description of assay [12]: P. aeruginosa biofilm formation inhibitors, primary screen, PAO1 strain, BacTiter-Glo luminescence, LB-PBS (AID 1144). To be noted: 12 h, higher = more signal.
The nature of assay [13]: CREB reporter modulators without forskolin, primary screen, cell-based, PC12, CRE-LacZ reporter, unstimulated (AID 1145). As to conditions: no forskolin, luminescence, 4.5 h, higher = more signal, called active from +8 up or from −8 down.
Assay [14] in a line: CREB reporter modulators under forskolin, primary screen, cell-based, PC12, CRE-LacZ reporter, forskolin-stimulated (AID 1146).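 Also: PC12 cells with 6xCRE LacZ reporter stimulated by forskolin 10 µM; beta-galactosidase reporter signal reflecting CREB driven transcription.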 As to conditions: luminescence, 4.5 h, higher = more signal, called active from +8 up or from −8 down.
The target of assay [15] is Streptavidin (Streptomyces avidinii) (UniProt P22629). Briefly: streptavidin binders on small-molecule microarray, primary screen, artefact control for SMM compound annotation, biophysical, 635/667 nm fluorescence (AID 1147).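 Also: signal reflects streptavidin binding to arrayed compounds as a control protein.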 To be noted: streptavidin binding, higher = more signal.
Sequence of Streptavidin (Streptomyces avidinii) (P22629 whole entry, looked up): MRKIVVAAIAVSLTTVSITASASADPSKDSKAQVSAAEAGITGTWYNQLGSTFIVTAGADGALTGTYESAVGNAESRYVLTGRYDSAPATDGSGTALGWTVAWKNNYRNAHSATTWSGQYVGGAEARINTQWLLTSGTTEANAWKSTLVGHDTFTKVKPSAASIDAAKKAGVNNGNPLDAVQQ
Assay [16] can be described thus: small-molecule binders of probe aInhba, primary screen, biochemical, small-molecule microarray, 635/667 nm fluorescence (AID 1148).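 Also: score merges 667nm spot fluorescence with signal-to-noise for antibody binding to printed compounds.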 As to conditions: higher = more signal.
For assay [17], the target named is Torsin-1A (Homo sapiens) (UniProt O14656). The assay can be described thus: torsin A binders from cell lysate, primary screen, small-molecule microarray, wild-type, 635/667 nm (AID 1149). As to conditions: COS7 hTOR1A-WT lysate, 635 nm fluorescence, higher = more signal.
Sequence of Torsin-1A (Homo sapiens) (O14656 whole entry, looked up): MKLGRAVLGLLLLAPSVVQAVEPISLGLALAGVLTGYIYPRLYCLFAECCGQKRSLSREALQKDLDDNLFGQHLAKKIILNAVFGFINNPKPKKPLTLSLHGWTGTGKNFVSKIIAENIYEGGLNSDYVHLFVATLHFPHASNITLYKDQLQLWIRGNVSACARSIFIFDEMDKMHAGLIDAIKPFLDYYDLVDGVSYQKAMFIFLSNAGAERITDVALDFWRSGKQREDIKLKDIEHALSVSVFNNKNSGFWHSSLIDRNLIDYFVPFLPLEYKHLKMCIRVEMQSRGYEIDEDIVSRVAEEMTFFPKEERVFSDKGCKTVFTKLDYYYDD
Assay [18] shares this target. Briefly: small-molecule binders of mutant TOR1A in lysate, primary screen, cell lysate, small-molecule microarray, COS7 lysate, 635/667 nm fluorescence (AID 1150).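 Also: score pools 667 nm emission and signal to noise measuring lysate protein binding.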 To be noted: COS7 hTOR1A mutant lysate, 635 nm fluorescence, higher = more signal.
For assay [19], the system named is Sonic hedgehog protein (Shh). Briefly: small-molecule binders of Shh protein, primary screen, biochemical, small-molecule microarray, 635/667 nm fluorescence (AID 1151).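 Also: Shh protein binding to compounds spotted on small-molecule microarray slides; score combines spot fluorescence intensity with signal-to-noise across triplicate slides.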 As to conditions: small-molecule microarray binding, 635 nm fluorescence; higher = more signal.

Active and inactive are the calls of the source. Unless noted, no rule for the calls is given here.

Sequence of Follistatin (Homo sapiens) (P19883 whole entry, looked up): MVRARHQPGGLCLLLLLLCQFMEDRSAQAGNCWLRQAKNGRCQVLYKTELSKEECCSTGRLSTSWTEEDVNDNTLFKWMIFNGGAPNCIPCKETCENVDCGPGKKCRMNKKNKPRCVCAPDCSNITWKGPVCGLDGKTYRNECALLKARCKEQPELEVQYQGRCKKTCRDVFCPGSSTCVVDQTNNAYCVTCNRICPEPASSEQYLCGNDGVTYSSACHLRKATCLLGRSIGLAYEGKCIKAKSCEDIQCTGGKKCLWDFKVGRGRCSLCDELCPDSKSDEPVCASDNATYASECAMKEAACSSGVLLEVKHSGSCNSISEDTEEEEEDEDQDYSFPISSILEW

Turning to `CCCC[C@@H](O)C1=C(COC)Cn2c(=O)n(-c3ccccc3)c(=O)n2[C@H]1CO`, the composite z-score is 0.0209 in assay [1]; -0.155 in assay [2]; -0.109 in [3]; 0.894 in assay [4]; -0.266 in [5]; 0.0646 in assay [6]. In addition, the composite z-score in the assay on Lefty1 is -0.0726; in assay [8], 0.858; in assay [10], -0.296; in assay [15] it was -0.538; in assay [16], -0.128; with Torsin-1A (Homo sapiens) [17] it was -0.527. For the same compound, the composite z-score with Torsin-1A (Homo sapiens) [18] is -0.577; in assay [19] it was 0.223. Further, the z-score in assay [7] was -0.239; in [9] it was -1.65 (inactive); in [11] it was -0.915 (inactive); in [12] it was -0.313 (inactive); in [13], -0.0487 (inactive); in [14], -1.11 (inactive).

Take `Cc1ccc(S[C@]2(C(=O)NC3CC3)CC(=O)N(Cc3cc(C(F)(F)F)cc(C(F)(F)F)c3)[C@@H]2c2ccc(CO)cc2I)cc1`: the composite z-score in [1] was determined as 2.99; in [2] it was 1.03; in assay [3], 0.941; in assay [4], 0.103; in assay [5] it was 1.09; in assay [6], 0.483. Further, the composite z-score in the assay on Lefty1 was -0.337; in assay [8] it was 0.0196; in assay [10], 0.272; in assay [15], 0.389; in assay [16], 0.532; with Torsin-1A (Homo sapiens) [17] it was -0.597. Further, the composite z-score with Torsin-1A (Homo sapiens) [18] turned out to be 0.409; in [19], 1.14. The z-score in assay [7] was -0.271; in assay [9], 0.717 (inactive); in [11] it was -0.636 (inactive); in assay [12], 0.141 (inactive); in [13], -0.0243 (inactive); in assay [14], 1.16 (inactive).

For the compound `CC(C)C(=C=CC[C@@H](O)c1ccccc1OCCO)C[C@@H](O)c1cc(Cl)cc(Cl)c1O`, the composite z-score is 1.46 in assay [1]; 1.23 in assay [2]; -0.14 in assay [3]; 0.88 in [4]; 1.38 in assay [5]; 0.964 in [6]. Moreover, the composite z-score in the assay on Lefty1 was 1.58; in assay [8] it was 0.54; in [10], 0.532; in [15], 1.05; in assay [16], 0.0622; with Torsin-1A (Homo sapiens) [17], 1.44. The composite z-score was 0.86 with Torsin-1A (Homo sapiens) [18] and 2.11 in assay [19]. Besides, the z-score in assay [7] was -1.35; in assay [9], -1 (inactive); in assay [11], -3.43 (inactive); in [12] it was 0.519 (inactive); in assay [13], 3.25 (inactive); in assay [14], 0.266 (inactive).

As for `C=CCOC(=O)[C@@H]1[C@H]2C(=O)O[C@H](c3ccccc3)[C@H](c3ccccc3)N2[C@H](c2ccc(OCCOC(=O)[C@H]3C[C@H]4C(=O)NCC(=O)N4[C@H]3c3ccc(O)cc3)cc2)[C@@]12C(=O)Nc1ccc(I)cc12`, the composite z-score in [1] turned out to be 1.24; in assay [2] it was 1.19; in assay [3], 0.701; in [4], 0.732; in assay [5] it was 1.27; in [6] it was 1.39. Further, the composite z-score is 1.06 in the assay with Lefty1; 0.665 in assay [8]; 0.266 in assay [10]; 0.868 in assay [15]; -0.0163 in assay [16]; 1.11 with Torsin-1A (Homo sapiens) [17]. Also, the figures for the composite z-score (in the assay with Torsin-1A (Homo sapiens) [18]; in assay [19]) were 0.854 and 1.81, respectively. The z-score is -1.1 in [7]; -0.483 (inactive) in assay [9]; -0.199 (inactive) in [11]; 0.22 (inactive) in assay [12]; -0.394 (inactive) in assay [13]; -0.732 (inactive) in assay [14].
